Screening data deposited in PubChem BioAssay by several laboratories.
In the library only some 3.4% were active in any assay of this set; here they are far more common.
APP 5'UTR act: activators of APP 5'UTR luciferase reporter, primary screen, SH-SY5Y cells. SH-SY5Y APP 5'UTR luciferase reporter, luminescence; zero percent = DMSO vehicle wells. activation, % at 2 µM. hit rate 1% among 190,000. AID 1276, 2008;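 active = activation above a set limit, based on mean plus 3 SD of controls, cut at about 140% in these data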
hcDAF12 agonist: H. contortus DAF-12 nuclear receptor activators, primary screen, cell-based, luminescence, HEK293, lit1-tk-luc reporter | activation, % at 6.8 µM | hit rate 1.4% among 370,000 | AID 652067, 2013 | HEK293 hcDAF-12 lit1-tk-luc reporter; 0% DMSO, 100% Δ7-dafachronic acid;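 active = activation above the mean of all tested compounds plus 3 SD, cut at about 5.5% in these data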;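 note: 100% = response to 3 µM Δ7-dafachronic acid high control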
hgDAF-12 ag: H. glycines DAF-12 receptor agonists, primary screen, cell-based, luminescence, HEK293, GAL4 fusion, UAS-luciferase | Nuclear hormone receptor DAF-12 (Heterodera glycines), GAL4 fusion | HEK293 GAL4-hgDAF12 UAS-luciferase reporter, agonist luminescence; normalized to butyrate control | activation, % at 6.8 µM | hit rate 1.8% among 370,000 | AID 687014, 2013;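 active = activation above a cutoff set at the mean of all screened compounds plus 3 SD, cut at about 10% in these data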;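 note: 0% = DMSO wells and 100% = sodium butyrate wells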
NF-kB neuron act: activators of NF-kB expression in neurons, primary screen, cell-based, HTS; human neuronal cells, NF-kB reporter expression; active compounds read high; fold change at 12.5 µM; hit rate 1.6% among 190,000; in the data active = fold change above about 3.3
ssDAF-12 act: S. stercoralis DAF-12 nuclear receptor activators, primary screen, cell-based, luminescence, HEK293, GRIP1 co-expression, lit1-tk-luc; HEK293 ssDAF-12/GRIP1 lit1-tk-luc reporter; % of 3 µM dafachronic acid response; activation, % at 6.8 µM; hit rate 1% among 370,000; AID 652126, 2013;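 active = activation above the mean over all tested compounds plus 3 SD, cut at about 0.9% in these data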;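 note: 0% = DMSO-only wells and 100% = 3 µM delta7-dafachronic acid wells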
LXR ag: LXR agonists, Gal4 luciferase reporter, confirmation, counter-screen for hcDAF-12 agonist project, cell-based, luminescence, HEK293, H. contortus campaign; shares compounds with hcDAF12 agonist; HEK293 Gal4-LXR tk-luc reporter, 24 h; normalized: DMSO 0%, positive control 100%; activation, % at 6.8 µM; 3,400 tested, under 10 active; AID 743027, 2013;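 active = mean percent activation of the reporter above a cutoff set as the average over tested compounds plus their standard deviation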
Target sequence (P55055 whole entry, looked up, the tested form may be a part): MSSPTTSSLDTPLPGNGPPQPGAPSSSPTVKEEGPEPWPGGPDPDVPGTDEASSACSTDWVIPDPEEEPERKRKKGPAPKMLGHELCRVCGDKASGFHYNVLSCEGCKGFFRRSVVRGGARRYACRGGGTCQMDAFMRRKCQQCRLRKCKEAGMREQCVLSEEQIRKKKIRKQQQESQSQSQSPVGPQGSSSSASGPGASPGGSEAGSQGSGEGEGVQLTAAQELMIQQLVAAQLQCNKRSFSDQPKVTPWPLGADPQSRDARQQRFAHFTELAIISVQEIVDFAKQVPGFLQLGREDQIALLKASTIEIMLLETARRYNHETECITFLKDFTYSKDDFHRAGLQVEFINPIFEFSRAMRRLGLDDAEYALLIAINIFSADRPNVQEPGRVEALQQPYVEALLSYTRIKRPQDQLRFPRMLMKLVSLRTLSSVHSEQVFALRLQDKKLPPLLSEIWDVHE
hcDAF12 ag: H. contortus DAF-12 receptor agonists, confirmation, cell-based, luminescence, HEK293, lit1-tk-luc, triplicate. HEK293 hcDAF-12 lit1-tk-luc reporter; % of Δ7-dafachronic acid response. shares compounds with hcDAF12 agonist. activation, % at 6.8 µM. AID 743032, 2013. hit rate 61% among 3,400;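 active = mean activation across triplicate tests above the threshold derived from the earlier primary screen, cut at about 5.5% in these data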;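 note: 0% = DMSO only wells and 100% = 3 µM Δ7-dafachronic acid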
hgDAF12 ag: H. glycines DAF-12 receptor agonists, confirmation, cell-based, luminescence, HEK293, GAL4-LBD fusion; shares compounds with hgDAF-12 ag; activation, % at 6.8 µM; HEK293 GAL4-hgDAF12 luciferase reporter, agonist mode; percent of butyrate response; hit rate 80% among 3,300;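 active = mean activation over triplicate wells above the hit cutoff derived from the earlier primary screen, cut at about 11% in these data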;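 note: 0% = DMSO low control and 100% = 2 mM sodium butyrate high control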
LXRb DAF12 ctr: LXR agonists, Gal4 luciferase reporter, confirmation, counter-screen for hgDAF-12 agonist project, cell-based, luminescence, HEK293, H. glycines campaign; shares compounds with hgDAF-12 ag; 24 h; activation, % at 6.8 µM; 3,300 tested, under 10 active;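 active = mean activation of the triplicate above a set limit carried over from the primary screen, none filed active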
* hit, by the source's call; x = not tested or not shown.

SMILES	APP 5'UTR act	hcDAF12 agonist	hgDAF-12 ag	NF-kB neuron act	ssDAF-12 act	LXR ag	hcDAF12 ag	hgDAF12 ag	LXRb DAF12 ctr
Cc1ccc(NC(=O)N2CCc3ccccc32)cc1	170.0*	10.4*	15.3*	8.12*	1.1*	2.2	11.4*	23.4*	1.1
CN(C)c1ccc(C(=S)NCc2ccco2)cc1	96.9	7.5*	15.9*	8.07*	0.9*	1.6	10.3*	20.3*	1.0
Cc1ccccc1NCC(=O)N/N=C/c1ccc[nH]1	x	-2.6	0.2	x	-1.5	x	x	x	x
CC1=NN(C(=O)c2c(Br)cnn2C)C(O)(C(F)(F)F)C1 (configuration not stated)	15.0	0.1	-0.7	1.08	-1.0	x	x	x	x
Cc1ccc(OCc2nc(-c3ccccn3)no2)cc1	138.8*	8.9*	17.6*	5.1*	0.9*	0.8	3.3	15.4*	0.8
Cc1ccc(/C=N/N=C/c2ccc(C)s2)s1	177.9*	9.1*	17.7*	10.5*	0.5	1.9	8.2*	21.3*	0.9
CC1CCN(C(=O)C2CCCN(C(=O)c3ccc4c(c3)NC(=O)CS4)C2)CC1 (configuration not stated)	x	-1.5	-3.4	x	-0.8	x	x	x	x
Cc1cc(N2CCOCC2)n2ncc(-c3ccccc3Cl)c2n1	x	6.9*	17.5*	x	0.4	1.3	7.0*	15.9*	0.7
c1ccc(-c2nc(-c3nccc4ccccc34)oc2-c2ccccc2)cc1	x	15.3*	18.0*	x	3.0*	0.7	5.7*	18.8*	0.7
Cc1csc(NC(=O)c2ccc(C)c([N+](=O)[O-])c2)n1	171.7*	11.6*	14.5*	5.56*	0.8	1.6	10.1*	17.6*	0.9
C#CCN1C(=O)C(O)(c2c(C)[nH]c3ccccc23)c2ccccc21 (configuration not stated)	24.1	1.5	0.5	x	0.0	x	x	x	x
COc1cccc(N(C(=O)c2nc3nccc(C)n3n2)c2nc3ccccc3s2)c1	190.2*	8.4*	19.7*	5.98*	1.1*	1.3	5.2	16.4*	0.8
Fc1cccc(/C=N/Nc2nncc3ccccc23)c1	x	12.1*	21.0*	x	1.5*	1.8	13.9*	23.4*	1.2
COc1ccc(NC(=O)O/N=C/c2ccccc2Cl)cc1	x	-0.1	1.4	x	-0.7	x	x	x	x
Clc1ccc(-n2c(SCc3cccc4ccccc34)nnc2-c2ccccn2)cc1	x	-4.2	1.6	x	-1.8	x	x	x	x
O=C(Nc1ccc(Cl)cn1)c1cc2ccccc2o1	205.0*	13.5*	14.3*	9.18*	2.7*	1.4	15.7*	19.7*	1.1
COc1nc(C)ccc1-c1noc(-c2cccs2)n1	x	8.4*	13.9*	x	-0.1	1.2	6.2*	16.0*	0.9
CCOC(=O)c1cn2nc(N3CCCCC3)ccc2n1	x	2.0	6.6	x	-0.6	x	x	x	x
Nc1c(-c2ccccc2)cnc2c(-c3ccccc3)cnn12	x	11.2*	19.7*	x	1.3*	2.0	9.3*	11.0*	1.1
Clc1ccc(-c2cn3cc(Cl)ccc3n2)cc1	x	19.7*	14.1*	x	3.2*	2.1	17.9*	21.6*	1.4
COc1cccc(NC2=C(NCCO)C(=O)c3ccccc3C2=O)c1	x	0.1	-1.8	x	-1.1	x	x	x	x
Cc1c[nH]c2cccc(-c3ccccc3)c12	x	0.1	1.2	x	-1.4	x	x	x	x
CC(C)c1ccc(OCc2nc(-c3ccccn3)no2)c(Br)c1	181.7*	7.6*	14.8*	5.41*	0.9*	1.4	7.0*	15.7*	0.7
Cc1ccccc1C(=O)Nn1cnc2ccccc2c1=O	15.5	9.8*	15.1*	1.34	1.7*	0.3	8.6*	7.7	0.2
O=[N+]([O-])c1ccc(NN=Cc2cccc(O)c2)nc1	x	10.1*	18.4*	x	0.7	1.1	4.0	20.7*	0.8
SMILES	APP 5'UTR act	hcDAF12 agonist	hgDAF-12 ag	NF-kB neuron act	ssDAF-12 act	LXR ag	hcDAF12 ag	hgDAF12 ag	LXRb DAF12 ctr
Cc1nc2c(-c3ccc(F)cc3)cnn2c(N)c1-c1ccc(F)cc1	x	-0.6	-3.6	x	-1.6	x	x	x	x
COc1ccc(C2=CCN(C)C(=O)N2c2ccc([N+](=O)[O-])cc2)cc1	x	-2.5	1.6	x	0.0	x	x	x	x
O=C(c1cccc(F)c1)N(Cc1ccccn1)CC1CCCO1 (configuration not stated)	x	-1.3	-0.5	x	-0.2	x	x	x	x
COc1ccc(CCNS(=O)(=O)c2c(C)n[nH]c2C)cc1	x	3.4	-1.4	x	-0.9	x	x	x	x
COC1=C[C@H](C(=O)NCc2ccccn2)[C@@]2(C)Cc3ccccc3[C@H]2CC1=O	x	1.3	3.5	x	-1.2	x	x	x	x
CN(C)CC(=O)N[C@@H]1C[C@@H]2O[C@@H](CO)CC[C@@H]2O[C@@H]1CCc1ccc(C2=CCCCC2)cc1	x	0.0	-1.1	x	-1.5	x	x	x	x
Cc1csc(NC(=O)c2cc3ccccc3o2)n1	x	12.0*	17.5*	x	2.5*	1.5	8.9*	19.5*	1.2
CN(C(=O)/C=C/c1cnc2ccccc2c1)C1CCCCC1	275.2*	8.1*	17.3*	3.9*	0.9*	1.1	6.3*	14.8*	0.8
O=C(CSc1nnc(-c2cccs2)o1)c1ccc2c(c1)OCO2	x	0.3	-0.5	x	-1.5	x	x	x	x
Oc1ccccc1C=NNc1nc2ccccc2s1	x	15.6*	21.6*	x	3.0*	1.9	16.7*	19.1*	1.1
O=C(Nc1ccc2ccccc2n1)c1ccccc1Cl	x	7.2*	15.5*	x	-0.3	2.0	5.7*	17.6*	0.9
N/C(=N\OC(=O)c1ccc(Cl)cc1)c1[nH]ncc1Br	x	11.8*	19.1*	x	0.8	1.5	7.3*	20.6*	1.3
